# Measured values published in the supplement of paper PMC10849652.
# Of roughly 7,900 targets only a part is listed; those with a hit were picked by preference. About 0.6% of all pairs of compound and target were hits. Unmarked numbers belong to inactive results.
# Compound: Cc1ccc(-n2nc(C(C)(C)C)cc2NC(=O)Nc2ccc(OCCN3CCOCC3)c3ccccc23)cc1 [doramapimod]
# Test: log2 fold change, soluble protein after heating vs DMSO (PISA); higher = thermal stabilisation; K562 cells, 10 uM, 30 min; active = over 0.2 and 3.5 SD of the protein, either way, in both replicates (recomputed)
# In short: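 Quantification of soluble protein used TMTpro 16plex LC-MS/MS, with channel sums equalised. Samples were the supernatant after 21,000xg for 90 min of pooled aliquots from K562 cells (2×10^6 cells/mL) treated with 10 μM compound for 30 min, heated for 3 min over 48°C-58°C, and extracted in PBS with 0.5% NP-40 at 4°C. Values, from duplicates, describe thermal stability against control samples on a log2 fold-change scale.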
# Sequence of UniProt Q8NDX5 (Q8NDX5 whole entry, looked up): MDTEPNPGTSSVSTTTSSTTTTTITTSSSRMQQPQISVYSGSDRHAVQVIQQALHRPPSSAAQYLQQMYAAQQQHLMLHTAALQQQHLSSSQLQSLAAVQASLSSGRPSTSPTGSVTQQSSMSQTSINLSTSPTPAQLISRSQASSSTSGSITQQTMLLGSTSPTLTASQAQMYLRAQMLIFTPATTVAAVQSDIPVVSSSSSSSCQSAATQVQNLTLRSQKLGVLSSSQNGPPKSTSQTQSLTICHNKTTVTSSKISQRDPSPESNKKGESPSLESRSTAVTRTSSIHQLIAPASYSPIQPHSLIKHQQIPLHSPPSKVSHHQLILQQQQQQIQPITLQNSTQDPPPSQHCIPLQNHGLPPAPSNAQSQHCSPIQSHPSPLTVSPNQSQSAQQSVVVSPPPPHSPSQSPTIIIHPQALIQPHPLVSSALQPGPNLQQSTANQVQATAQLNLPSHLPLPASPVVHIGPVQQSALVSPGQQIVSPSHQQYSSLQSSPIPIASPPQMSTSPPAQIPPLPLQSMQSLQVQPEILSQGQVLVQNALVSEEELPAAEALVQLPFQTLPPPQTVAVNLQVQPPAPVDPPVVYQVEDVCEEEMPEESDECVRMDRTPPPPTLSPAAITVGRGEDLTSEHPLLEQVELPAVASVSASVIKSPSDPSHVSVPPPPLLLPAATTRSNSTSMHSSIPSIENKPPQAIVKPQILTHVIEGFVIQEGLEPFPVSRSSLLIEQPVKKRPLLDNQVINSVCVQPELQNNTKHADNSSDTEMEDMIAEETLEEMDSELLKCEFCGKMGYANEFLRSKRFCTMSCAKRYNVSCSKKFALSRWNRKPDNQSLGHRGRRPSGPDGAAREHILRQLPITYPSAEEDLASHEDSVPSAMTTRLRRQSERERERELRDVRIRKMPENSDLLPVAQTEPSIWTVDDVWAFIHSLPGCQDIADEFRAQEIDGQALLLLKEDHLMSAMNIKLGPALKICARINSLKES
# Sequence of UniProt P15735 (P15735 whole entry, looked up): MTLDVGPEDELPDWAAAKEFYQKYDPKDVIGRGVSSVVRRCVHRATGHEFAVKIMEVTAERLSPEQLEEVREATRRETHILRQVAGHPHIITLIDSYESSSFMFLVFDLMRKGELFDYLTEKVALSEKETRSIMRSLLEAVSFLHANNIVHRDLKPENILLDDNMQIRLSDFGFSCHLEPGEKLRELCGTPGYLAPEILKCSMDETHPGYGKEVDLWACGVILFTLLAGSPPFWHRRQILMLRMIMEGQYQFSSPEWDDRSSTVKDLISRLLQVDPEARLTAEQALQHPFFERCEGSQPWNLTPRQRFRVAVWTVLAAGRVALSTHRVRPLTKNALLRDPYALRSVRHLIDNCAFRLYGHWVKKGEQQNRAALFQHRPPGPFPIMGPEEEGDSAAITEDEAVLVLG
# Sequence of UniProt P14618 (P14618 whole entry, looked up): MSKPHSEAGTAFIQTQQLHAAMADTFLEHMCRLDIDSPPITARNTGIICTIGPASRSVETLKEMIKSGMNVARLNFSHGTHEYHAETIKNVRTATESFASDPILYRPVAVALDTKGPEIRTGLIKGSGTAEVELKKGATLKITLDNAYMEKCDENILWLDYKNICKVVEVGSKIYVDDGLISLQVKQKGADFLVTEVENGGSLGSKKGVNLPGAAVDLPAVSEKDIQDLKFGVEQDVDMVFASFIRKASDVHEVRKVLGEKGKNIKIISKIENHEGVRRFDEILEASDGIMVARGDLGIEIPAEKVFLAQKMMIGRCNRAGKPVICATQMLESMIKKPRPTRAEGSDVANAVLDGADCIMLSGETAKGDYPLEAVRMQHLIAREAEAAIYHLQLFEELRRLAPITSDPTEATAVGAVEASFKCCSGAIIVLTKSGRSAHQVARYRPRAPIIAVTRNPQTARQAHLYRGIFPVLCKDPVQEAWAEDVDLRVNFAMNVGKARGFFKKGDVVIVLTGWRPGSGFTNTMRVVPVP
# Sequence of UniProt O00233 (O00233 whole entry, looked up): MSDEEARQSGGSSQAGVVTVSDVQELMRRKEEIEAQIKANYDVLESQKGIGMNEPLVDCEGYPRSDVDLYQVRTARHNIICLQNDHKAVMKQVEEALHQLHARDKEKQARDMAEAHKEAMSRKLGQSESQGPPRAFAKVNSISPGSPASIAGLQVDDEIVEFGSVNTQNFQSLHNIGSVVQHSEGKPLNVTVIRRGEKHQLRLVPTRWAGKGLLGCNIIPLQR
# Sequence of UniProt O00329 (O00329 whole entry, looked up): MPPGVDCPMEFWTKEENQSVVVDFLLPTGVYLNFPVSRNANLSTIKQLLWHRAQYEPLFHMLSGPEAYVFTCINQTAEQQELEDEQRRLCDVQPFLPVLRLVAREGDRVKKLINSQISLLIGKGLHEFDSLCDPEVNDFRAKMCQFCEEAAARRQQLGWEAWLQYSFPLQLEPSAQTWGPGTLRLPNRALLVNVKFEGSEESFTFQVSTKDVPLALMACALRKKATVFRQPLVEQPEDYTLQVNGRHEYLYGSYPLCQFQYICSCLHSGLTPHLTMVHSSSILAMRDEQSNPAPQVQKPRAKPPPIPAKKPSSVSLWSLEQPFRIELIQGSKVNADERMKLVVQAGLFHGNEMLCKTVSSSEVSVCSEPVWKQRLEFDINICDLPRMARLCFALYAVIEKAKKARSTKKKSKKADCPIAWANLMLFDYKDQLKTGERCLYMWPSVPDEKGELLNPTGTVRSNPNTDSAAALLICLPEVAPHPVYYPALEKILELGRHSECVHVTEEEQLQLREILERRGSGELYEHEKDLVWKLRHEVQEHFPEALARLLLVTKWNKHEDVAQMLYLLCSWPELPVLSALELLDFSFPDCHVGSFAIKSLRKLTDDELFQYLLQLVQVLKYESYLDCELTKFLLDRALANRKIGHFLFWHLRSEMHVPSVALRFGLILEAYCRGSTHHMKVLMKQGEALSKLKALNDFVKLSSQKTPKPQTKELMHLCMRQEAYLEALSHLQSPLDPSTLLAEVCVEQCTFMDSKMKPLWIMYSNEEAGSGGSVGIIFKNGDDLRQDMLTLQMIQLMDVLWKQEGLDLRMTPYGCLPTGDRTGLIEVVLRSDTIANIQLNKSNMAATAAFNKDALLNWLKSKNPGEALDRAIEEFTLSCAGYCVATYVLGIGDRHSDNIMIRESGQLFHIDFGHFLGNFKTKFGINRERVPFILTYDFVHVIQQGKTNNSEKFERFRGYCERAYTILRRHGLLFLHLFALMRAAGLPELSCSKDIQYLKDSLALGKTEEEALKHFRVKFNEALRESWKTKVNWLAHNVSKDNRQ
# Sequence of UniProt Q15185 (Q15185 whole entry, looked up): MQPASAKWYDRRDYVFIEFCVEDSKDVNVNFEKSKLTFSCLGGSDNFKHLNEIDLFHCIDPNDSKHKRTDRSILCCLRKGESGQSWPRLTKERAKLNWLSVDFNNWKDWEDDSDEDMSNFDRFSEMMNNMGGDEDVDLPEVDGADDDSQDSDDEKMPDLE
# Sequence of UniProt O43741 (O43741 whole entry, looked up): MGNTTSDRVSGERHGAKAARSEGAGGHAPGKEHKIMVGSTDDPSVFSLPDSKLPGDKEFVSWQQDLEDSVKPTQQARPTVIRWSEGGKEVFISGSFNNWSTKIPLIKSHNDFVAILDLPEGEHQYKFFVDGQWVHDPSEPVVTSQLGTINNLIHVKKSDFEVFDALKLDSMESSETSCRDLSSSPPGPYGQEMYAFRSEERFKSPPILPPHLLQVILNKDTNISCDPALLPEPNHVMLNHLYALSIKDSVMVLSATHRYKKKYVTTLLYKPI
# Sequence of UniProt P09874 (P09874 whole entry, looked up): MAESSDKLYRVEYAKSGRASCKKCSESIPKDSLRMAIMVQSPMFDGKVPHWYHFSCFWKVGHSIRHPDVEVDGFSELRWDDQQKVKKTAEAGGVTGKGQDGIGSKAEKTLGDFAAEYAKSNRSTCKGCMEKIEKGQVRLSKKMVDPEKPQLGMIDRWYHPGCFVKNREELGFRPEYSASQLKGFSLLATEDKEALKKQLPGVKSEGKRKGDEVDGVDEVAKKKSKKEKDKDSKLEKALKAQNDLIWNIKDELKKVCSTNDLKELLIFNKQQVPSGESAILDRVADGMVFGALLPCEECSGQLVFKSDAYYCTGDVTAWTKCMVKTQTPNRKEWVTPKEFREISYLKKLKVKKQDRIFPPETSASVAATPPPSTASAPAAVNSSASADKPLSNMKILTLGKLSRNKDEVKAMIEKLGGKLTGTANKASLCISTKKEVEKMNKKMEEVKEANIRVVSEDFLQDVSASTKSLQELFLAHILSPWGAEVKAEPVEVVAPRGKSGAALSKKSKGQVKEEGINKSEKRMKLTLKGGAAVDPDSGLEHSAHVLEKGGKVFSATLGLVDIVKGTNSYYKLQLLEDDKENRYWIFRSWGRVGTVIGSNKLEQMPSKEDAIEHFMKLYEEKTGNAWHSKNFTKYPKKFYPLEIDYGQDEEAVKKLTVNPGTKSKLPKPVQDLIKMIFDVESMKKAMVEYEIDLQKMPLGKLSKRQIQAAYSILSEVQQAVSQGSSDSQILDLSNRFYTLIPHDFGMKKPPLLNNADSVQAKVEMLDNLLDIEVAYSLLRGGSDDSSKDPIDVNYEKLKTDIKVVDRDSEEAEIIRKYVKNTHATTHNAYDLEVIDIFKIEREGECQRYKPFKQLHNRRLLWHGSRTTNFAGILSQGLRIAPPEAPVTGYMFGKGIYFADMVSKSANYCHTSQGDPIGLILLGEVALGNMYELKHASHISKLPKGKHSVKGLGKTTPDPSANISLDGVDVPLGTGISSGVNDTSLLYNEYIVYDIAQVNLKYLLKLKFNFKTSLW
# Sequence of UniProt P49585 (P49585 whole entry, looked up): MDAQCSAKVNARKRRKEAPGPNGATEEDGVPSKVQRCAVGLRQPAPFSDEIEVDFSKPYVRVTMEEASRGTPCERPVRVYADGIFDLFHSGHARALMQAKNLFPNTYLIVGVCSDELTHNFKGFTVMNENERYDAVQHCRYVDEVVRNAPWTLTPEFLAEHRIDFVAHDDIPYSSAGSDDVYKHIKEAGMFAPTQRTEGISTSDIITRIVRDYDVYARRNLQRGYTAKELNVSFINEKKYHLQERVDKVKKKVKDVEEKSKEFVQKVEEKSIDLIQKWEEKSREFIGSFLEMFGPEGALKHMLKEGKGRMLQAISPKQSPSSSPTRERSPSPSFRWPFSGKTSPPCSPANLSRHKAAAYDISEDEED
row,Target,log2 fold change
1,PELP1 (UniProt Q8IZL8),0.019
2,PDE2A (UniProt O00408),-0.026
3,PSMD1 (UniProt Q99460),0.036
4,POLR2M (UniProt Q6EEV4),-0.04
5,POGLUT1 (UniProt Q8NBL1),0.029
6,PTP4A2 (UniProt Q12974),-0.047
7,PNN (UniProt Q9H307),-0.032
8,PRPF40A (UniProt O75400),0.021
9,PIKFYVE (UniProt Q9Y2I7),0.023
10,PCYT1A (UniProt P49585),-0.008
11,PHC3 isoform 7 (UniProt Q8NDX5),0.131
12,PSMB9 (UniProt P28065),0.084
13,PRPF4B (UniProt Q13523),0.044
14,PNPLA2 (UniProt Q96AD5),0.046
15,PARP1 (UniProt P09874),-0.065
16,PDIK1L (UniProt Q8N165),0.085
17,PTPN23 (UniProt Q9H3S7),-0.002
18,PPP1R14A (UniProt Q96A00),-0.086

row,Target,log2 fold change
1,PIK3R1 (UniProt P27986),0.056
2,PKM isoform 2 (UniProt P14618),0.029
3,PSMC4 (UniProt P43686),0.02
4,PHAX (UniProt Q9H814),-0.016
5,POLR2K (UniProt P53803),-0.059
6,PLSCR1 (UniProt O15162),0.042
7,PSMD9 (UniProt O00233),0.001
8,PIK3CD (UniProt O00329),0.042
9,PTGES3 (UniProt Q15185),-0.118
10,POLR2C (UniProt P19387),0.012
11,PHKG2 (UniProt P15735),0.044
12,QRICH1 (UniProt Q2TAL8),-0.077
13,PSMD3 (UniProt O43242),0.047
14,PKN2 (UniProt Q16513),0.035
15,PRKAB2 (UniProt O43741),-0.041
16,PLCL1 (UniProt Q15111),-0.08
17,PCBP1 (UniProt Q15365),-0.016
18,PRMT8 (UniProt Q9NR22),-0.021
